Laboratory results as given in the supplement of paper PMC10338343.
± gives the standard deviation.

Test system: MILI (PIWIL2) piRISC loaded with piRNA #1 (26 nt);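 note: 1 nM active piRISC with 0.1 nM target library at 33 °C single turnover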
Assay: pre-steady-state target cleavage rate (min^-1); guide: piRNA #1 5'p-UGAGGUAGUAGGUUGUAUAGUAUCCA; higher = faster piRNA-guided slicing of the target
Conditions: auxiliary factor: 500 nM mouse GTSF1
Outline: (§1)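 Three pooled Cleave-'n-Seq trials supplied the data, with k3 capped at 0.0001 min^-1. In each, […] transcribed, DNA-blocked target RNA library and 1 nM active affinity-purified piRISC with one synthetic guide reacted in HEPES–potassium acetate buffer at 33 °C for 0–8 or 0–960 min, with or without 500 nM GTSF1 partner protein. Uncleaved targets were sequenced and normalised to depth and to weakly complementary targets. A burst-and-steady-state fit provided the pre-steady-state cleavage rate.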

Sequence	pre-steady-state target cleavage rate
GGAGACCUUACUAUACAACCUACAUACCUCA	0.157 ± 0.011
GGAGUGCAUUCUAUACAACCUACUACCUCA	0.13 ± 0.011
GGAGACGAUAGUAUACAACCUACUAGCUCA	0.0976 ± 0.021
GGAGUGGAUUCUAUUCAACCUACUACCUCA	0.165 ± 0.008
GGAGACCUAUGAUUACAUCCUACUUCCUCA	0.00764 ± 0.0027
GGAGACCUAAGUAUACAACCUACUUCCUCA	0.0285 ± 0.0069
GGAGACCUAUGAAUACAUCCUACUACGUCA	0.00336 ± 0.0019
GGAGACCUAACUAUAAAACCUACUACCUCA	0.0772 ± 0.013
GGAGACCUAUGAUUACAACCUACUACCCUCA	0.00361 ± 0.0029
GGAGACCUAUCUAUACAACGUACUACCUCA	0.0127 ± 0.0028
GGAGACGAUACUAUUGAACCUACUACCUCA	0.157 ± 0.016
GGAGACCUUAGUAUACUACCUACUACCUCA	0.0896 ± 0.012
GGAGACGAUACUAUACAACCAAGUACCUCA	0.00441 ± 0.0027
GGAGACCUAUGAUAUGAAGGAACUACCUCA	< 0.0001
GGAGACCUAUGAUUACAACCUACUACCUUA	0.00425 ± 0.0023
GGAGACGACACUAUACAACCUACUACCUCA	0.214 ± 0.025
GGAGACCUAACUAUACAACCUACUACGUGA	0.0518 ± 0.018
GGAGACCAUACUAUACAACCUACAAGCUCA	0.0598 ± 0.015
GGAGACCUUACUAUACAACGUACAACCUCA	0.0226 ± 0.0031
GGAGACGAUAGUAAACAACCUACUACCUCA	0.134 ± 0.01

Sequence	pre-steady-state target cleavage rate
GGAGACCUAUGAUAUGUUCCUACUUCCUCA	< 0.0001
GGAGACCUAUGAUUACAACGUACUACCUCA	0.00443 ± 0.0016
GGAGACGAUACUAUACAAUCUACUACCUCA	0.131 ± 0.0093
GGAGAGGAUACUUACAACCUACUACCUCA	0.125 ± 0.012
GGAGACCUAUGAUUACAACCUACUACCUACA	0.00666 ± 0.0024
GGAGACCUUUCUAUACAACCUACUACCUGA	0.0728 ± 0.013
GGAGACCUAACUAUACAACCUACCUACCUCA	0.0837 ± 0.018
GGAGACCUUACUAUACUACCUACUACCUGA	0.105 ± 0.014
GGAGCGGAUACUAUACAACCUACUACCUCA	0.203 ± 0.013
GGAGACCUAUGUAUAGAACCUACUACCACA	0.0238 ± 0.0059
GGAGACCAUACUAUACAACCUACUACACUCA	0.204 ± 0.027
GGAGACCUUACAAUACAACCUUCUACCUCA	0.00687 ± 0.0029
GGAGACCUAACUAAACAACCUACUACGUCA	0.0404 ± 0.019
GGAGACCUUACUAUACAACCUACUACCUUCA	0.16 ± 0.015
GGAGACCUAUGUUUACAUCCUACUACCUCA	0.0197 ± 0.0031
GGAGUGGAUACUAUUGAACCUACUACCUCA	0.0784 ± 0.0078
GGAGACCUAUGAUUACUACCUACUUCCUCA	0.00322 ± 0.0022
GGAGACCUAUGUAUAGCAACCUACUACCUCA	0.0101 ± 0.003
GGAGACCUAUGUAAACAACCUACUACCUCA	0.0131 ± 0.0032

Test system: EfPiwi piRISC loaded with piRNA #1 (26 nt)
Assay: pre-steady-state target cleavage rate (min^-1); auxiliary factor: 500 nM Ephydatia muelleri Gtsf1; guide: piRNA #1 5'p-UGAGGUAGUAGGUUGUAUAGUAUCCA; MIWI and MILI are mouse PIWI proteins and EfPiwi is from a freshwater sponge; tags in brackets are library labels; higher = faster piRNA-guided slicing of the target
Conditions: not given
Outline: as §1

Sequence	pre-steady-state target cleavage rate
GGAGACGACACUAUACAACCUACUACCUCA	0.114 ± 0.038
GGAGACCUAACUAUACAACCUACUACGUGA	0.0069 ± 0.0046
GGAGACGAUACUAUACAAUCUACUACCUCA	0.00912 ± 0.0039
GGAGACCUUUCUAUACAACCUACUACCUGA	0.0049 ± 0.0044
GGAGCGGAUACUAUACAACCUACUACCUCA	0.141 ± 0.048
GGAGACCAUACUAUACAACCUACUACACUCA	0.00487 ± 0.0033
GGAGACCUUACUAUACAACCUACUACCUUCA	0.0532 ± 0.019
